TGFb SMAD3 inh: qHTS for Inhibitors of TGF-b. HepG2 CAGA-GFP TGF-b/SMAD3 reporter, GFP fluorescence, 18 h; TGF-beta stimulated, 500 pg/mL final. Potency, µM (titrated, usually from 46.1 µM), usual class: inhibitors. 410,000 tested, 1.2% active; further: nearly all actives have a fitted effect of over 65% in size
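GFP signal (ex488/em500-530) from TGF-beta-stimulated HEPG2 CAGA-GFP cells, 500 pg/mL final, 18 h at 37 degrees C in DMEM plus 1% FBS, normalized to unstimulated and DMSO-stimulated controls.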
KB-V1 MDR tox: qHTS assay for MDR1-selective chemotherapeutics: Primary screen using the drug-selected MDR subline cells KB-V1 | KB-V1 MDR cells viability, CellTiter-Glo, 72 h | Potency, µM (highest dose often 46.1 µM), most hits filed as cytotoxic | 400,000 tested, 3.4% active | AID 1347076, 2019; further: nearly all actives have a fitted effect of over 60% in size
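Potencies derive from concentration-effect curves fitted to normalized luminescence (CellTiter-Glo) of KB-V1 cells treated for 72 h at 37 degrees C in phenol-red-free DMEM containing 10% FBS.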
HepG2 tox: qHTS for Inhibitors of TGF-b: Cytotox Counterscreen; Potency, µM (titrated, usually from 46.1 µM), most hits filed as cytotoxic; 410,000 tested, 0.76% active; HepG2 CAGA-GFP viability, ATP luminescence, 18 h
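HepG2 CAGA-GFP cells (1000/well, DMEM with 1% FBS) received compound, then TGF-beta at 500 pg/mL final, and were incubated 18 hours at 37 degrees C. Viability was read by CellTiter-Glo luminescence. Media-only wells were set as complete cell-killing and DMSO as no toxicity.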
S2 tox: Viability Counterscreen for Primary qHTS for Inhibitors of ATXN expression; S2 cells (HEK-293 line with an ATXN2-luciferase reporter) viability, CellTiter-Fluor protease fluorescence, 24 h; Potency, µM (top dose mostly 56.7 µM), actives largely listed as cytotoxic; 400,000 tested, 0.49% active; AID 651635, 2014; further: nearly all actives have a fitted effect of over 40% in size
ATXN2 expr inh: Primary qHTS for Inhibitors of ATXN expression; HEK-293 ATXN2-luciferase reporter, luminescence, 24 h; Potency, µM (doses to about 57 µM), hits mostly inhibitors; 360,000 tested, 0.72% active; AID 1745845, 2022; further: nearly all actives have a fitted effect of over 55% in size
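qHTS (up to 57 uM final) was run with 24 h compound exposure of reporter cells at 37 °C. Each well was multiplexed: SteadyGlo luminescence measured ATXN2-luciferase expression after a fluorogenic Gly-Phe-AFC viability readout (25 uM final).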
KB-3-1 tox: qHTS assay for MDR1-selective chemotherapeutics: Primary screen using the parental adenocarcinoma cell KB-3-1; KB-3-1 viability, CellTiter-Glo ATP luminescence, 72 h; Potency, µM (top dose mostly 46.1 µM), most hits filed as cytotoxic; 400,000 tested, 1.4% active; further: nearly all actives have a fitted effect of over 60% in size
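Here the drug-naive KB-3-1 line serves as comparator for MDR sub-line selectivity; cells received compound titrations, 72 h at 37 °C, then CellTiter-Glo readout.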
Each line names hits and unclear results; the compound was inactive in the other large screens; ! = not confirmed by another sample. A selection: hits, their analogues and other compounds. The true share with any hit is near 5.9%. The call rests on the fitted dose curve; in most records, active means well fitted curve in the direction sought with a large enough effect; inconclusive means small, poorly fitted or top-dose-only effect, or another doubt; inactive means no such curve, though single readings can be large; an effect the other way counts as inactive or inconclusive.

CCOc1ccc(N(CC(=O)Nc2cccc(F)c2)S(=O)(=O)c2c(C)noc2C)cc1	KB-V1 MDR tox inconclusive, KB-3-1 tox 21µM
COc1ccc(CC(=O)N(c2ccccc2)c2nc(C)cs2)cc1	KB-V1 MDR tox 16µM
Oc1ccccc1/C=N/NC(=S)NC1CC2CC1C1C=CCC21 (stereo not given)	TGFb SMAD3 inh inconclusive, KB-V1 MDR tox 21µM, HepG2 tox 18µM, S2 tox inconclusive, KB-3-1 tox inconclusive
COc1ccc(OCC2c3cc(OC)c(OC)cc3CCN2C(=O)c2ccc(F)cc2)cc1 (stereo not given)	none
CCC(C)(C)n1nnnc1CN(Cc1cc2cc(OC)c(OC)cc2[nH]c1=O)C1CCCC1	S2 tox inconclusive
CSc1ccccc1C(=O)Nc1nc2ccccc2[nH]1	none
COc1ccc(-c2nnc(NC(=O)c3ccc4c(c3)OCCO4)o2)cc1	none
O=C(N[C@@H]1c2ccccc2C2(CCN(C(=O)c3cc4ccccc4oc3=O)CC2)[C@H]1O)c1cccnc1	none (no result: TGFb SMAD3 inh, KB-V1 MDR tox, HepG2 tox, ATXN2 expr inh, KB-3-1 tox)
CC1(C(=O)NCc2ccco2)CCN1C(=O)C1(c2ccccc2)CC1 (stereo not given)	none
N#Cc1c(-c2ccc(Cl)cc2)c(-c2ccc(Cl)cc2)nn(CCOC(=O)CCC(=O)O)c1=O	TGFb SMAD3 inh inconclusive, KB-V1 MDR tox 7.31µM, S2 tox inconclusive, KB-3-1 tox 2.31µM
Cc1cccc(N(Cc2ccccc2)C(=O)CSC(C)C(=O)Nc2cc(C)on2)c1 (stereo not given)	KB-V1 MDR tox 14.6µM, KB-3-1 tox inconclusive
CCOC(=O)c1cccc(NC(=O)CN(c2ccc(OC)cc2)S(=O)(=O)c2c(C)noc2C)c1	KB-V1 MDR tox 9.2µM
C[C@@H]1CN([C@H](C)CO)C(=O)c2c(c3ccccc3n2C)-c2ccccc2CO[C@H]1CN(C)Cc1ccc(C(F)(F)F)cc1	TGFb SMAD3 inh inconclusive, HepG2 tox 20µM, S2 tox 28µM, ATXN2 expr inh inconclusive, KB-3-1 tox inconclusive
COc1ccc(CCNC(=O)Cc2c(C)c3cc(OC)c(OC)cc3oc2=O)cc1	none
Cc1ccc(C)c(CN2CCC(CNC(=O)Nc3ccc(F)c(Cl)c3)CC2)c1	TGFb SMAD3 inh inconclusive, HepG2 tox 17.8µM, ATXN2 expr inh inconclusive, KB-3-1 tox inconclusive
COC(=O)c1c(OCc2cccnc2)cc(=O)n2c1CCN(C(=O)c1c3c(nn1C)CCCC3)CC2	none (no result: TGFb SMAD3 inh, KB-V1 MDR tox, HepG2 tox, ATXN2 expr inh, KB-3-1 tox)
COc1ccc2nc(SCC(=O)Nc3ccc(S(=O)(=O)N4CCCC4)cc3)c(C#N)cc2c1	none
Cc1ccc(-n2nnnc2SCC(=O)N2CCc3ccccc3C2)c(C)c1	KB-V1 MDR tox 7.3µM
COc1ccc(NC(=O)CSc2nc3c(oc4ccccc43)c(=O)n2-c2ccccc2)cc1OC	S2 tox 17.8µM
COc1cc(SC)ccc1C(=O)Nc1ccccc1	KB-V1 MDR tox inconclusive
COc1ccc2c(c1)N(C)/C(=C/c1cccc[n+]1C)S2	S2 tox inconclusive, ATXN2 expr inh inconclusive, KB-3-1 tox 1.6µM
Cc1ccccc1S(=O)(=O)N1[C@@H](c2ccccc2)C(C(=O)O)=CC[C@H]1c1ccc(Cl)cc1	TGFb SMAD3 inh inconclusive
Cc1ccc(OCCCCN(C)Cc2ccccc2)c(Br)c1	TGFb SMAD3 inh inconclusive, S2 tox inconclusive
COc1cccc(C(=O)NCc2nc(-c3ccccc3)no2)c1OC	none
CCn1c(C(=O)N2CCCC(C(=O)NCCCc3ccccc3)C2)cc2sccc21 (stereo not given)	KB-V1 MDR tox 23µM
CC(=O)C(Cl)C(=O)Nc1ccccc1 (stereo not given)	TGFb SMAD3 inh inconclusive, S2 tox inconclusive, KB-3-1 tox 21µM

Screens (PubChem)
